Experimental data published in PubChem BioAssay AID1159580 (chemical genetic matrix, 2015).
The whole screen tested about 5,500 compounds, of which about 2,000 (36%) were called active. Not shown: some 18% with an inconclusive outcome. Cut-off read from the data, not from the text of the source: active = normalized growth mostly below about 0.91 (no sharp cut-off); inconclusive = no clear call, values can overlap the other calls; inactive = mostly above about 0.92. Some of the results follow.

Experiment: chemical genetic growth profiling, strain panel (AID 1159580);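 note: tested at 20 µM; growth read once vehicle control cultures reached saturation at 30 °C; 1 = growth at the plate median or of vehicle wells; lower values mean less growth of the strain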
Settings: growth OD

Measured: normalized growth

C[C@]12CCC(=O)C=C1CCC1C2[C@@H](O)C[C@@]2(C)C1CC[C@]2(O)C(=O)CO (stereo partly drawn)
inactive: S. cerevisiae deletion strains, locus YJR075W, strain HOC1, hits give low values 1.01 | S. cerevisiae deletion strains, locus YKL009W, strain mrt4, hits give low values 0.992 | S. cerevisiae deletion strains, locus YKL068W, hits give low values 1.01 | S. cerevisiae deletion strains, locus YKL085W, strain MDH1 (second series), hits give low values 0.998 | S. cerevisiae deletion strains, locus YKL085W, strain MDH1, hits give low values 0.998 | S. cerevisiae deletion strains, locus YKL160W, strain elf1, hits give low values 0.955 | S. cerevisiae deletion strains, locus YKR001C, strain vps1, hits give low values 0.971 | S. cerevisiae deletion strains, locus YKR026C, strain gcn3, hits give low values 0.993 | S. cerevisiae deletion strains, locus YKR091W, strain srl3, hits give low values 0.999 | S. cerevisiae deletion strains, locus YLL001W, strain dnm1, hits give low values 0.994 | S. cerevisiae deletion strains, locus YLL026W, hits give low values 0.982 | S. cerevisiae deletion strains, locus YLL041C, strain sdh2, hits give low values 0.99 | S. cerevisiae deletion strains, locus YLR027C, strain aat2, hits give low values 1 | S. cerevisiae deletion strains, locus YLR039C, strain RIC1, hits give low values 1.05 | S. cerevisiae deletion strains, locus YLR058C, strain SHM2, hits give low values 1.02 | S. cerevisiae deletion strains, locus YLR102C, strain apc9, hits give low values 0.993 | S. cerevisiae deletion strains, locus YLR113W, strain HOG1, hits give low values 0.99 | S. cerevisiae deletion strains, locus YLR221C, strain rsa3, hits give low values 0.985 | S. cerevisiae deletion strains, locus YLR258W, strain gsy2, hits give low values 0.971 | S. cerevisiae deletion strains, locus YLR262C, strain YPT6 (second series), hits give low values 1 | S. cerevisiae deletion strains, locus YLR262C, strain YPT6, hits give low values 1.08 | S. cerevisiae deletion strains, locus YLR268W, strain sec22, hits give low values 0.977 | S. cerevisiae deletion strains, locus YLR320W, strain mms22, hits give low values 0.986 | S. cerevisiae deletion strains, locus YLR330W, strain CHS5, hits give low values 1.01 | S. cerevisiae deletion strains, locus YLR342W, strain FKS1 (second series), hits give low values 1.01 | S. cerevisiae deletion strains, locus YLR342W, strain FKS1, hits give low values 0.999 | S. cerevisiae deletion strains, locus YLR357W, strain rsc2, hits give low values 0.957 | S. cerevisiae deletion strains, locus YLR370C, strain arc18, hits give low values 1 | S. cerevisiae deletion strains, locus YLR371W, strain rom2, hits give low values 0.971 | S. cerevisiae deletion strains, locus YLR384C, strain iki3, hits give low values 0.998 | S. cerevisiae deletion strains, locus YLR418C, strain cdc73, hits give low values 1.01 | S. cerevisiae deletion strains, locus YML016C, strain PPZ1, hits give low values 1.02 | S. cerevisiae deletion strains, locus YML032C, strain rad52, hits give low values 1.01 | S. cerevisiae deletion strains, locus YML120C, strain ndi1, hits give low values 1.01 | S. cerevisiae deletion strains, locus YML124C, strain tub3, hits give low values 0.994 | S. cerevisiae deletion strains, locus YMR058W, strain fet3, hits give low values 1.01 | S. cerevisiae deletion strains, locus YMR078C, strain ctf18, hits give low values 0.998 | S. cerevisiae deletion strains, locus YMR125W, strain sto1, hits give low values 0.96 | S. cerevisiae deletion strains, locus YMR129W, hits give low values 0.993 | S. cerevisiae deletion strains, locus YMR205C, strain PFK2, hits give low values 0.967 | S. cerevisiae deletion strains, locus YMR223W, strain ubp8, hits give low values 0.993 | S. cerevisiae deletion strains, locus YMR231W, strain pep5, hits give low values 1 | S. cerevisiae deletion strains, locus YMR263W, strain SAP30, hits give low values 1.02 | S. cerevisiae deletion strains, locus YMR307W, strain GAS1, hits give low values 1.04 | S. cerevisiae deletion strains, locus YNL067W, strain RPL9B, hits give low values 1.02 | S. cerevisiae deletion strains, locus YNL071W, strain lat1, hits give low values 1.01 | S. cerevisiae deletion strains, locus YNL153C, strain GIM3, hits give low values 1.03 | S. cerevisiae deletion strains, locus YNL183C, strain NPR1, hits give low values 0.939 | S. cerevisiae deletion strains, locus YNL209W, strain ssb2, hits give low values 0.99 | S. cerevisiae deletion strains, locus YNL233W, strain BNI4, hits give low values 1.02 | S. cerevisiae deletion strains, locus YNL248C, strain rpa49, hits give low values 0.989 | S. cerevisiae deletion strains, locus YNL250W, strain rad50, hits give low values 1.01 | S. cerevisiae deletion strains, locus YNL271C, strain bni1, hits give low values 0.995 | S. cerevisiae deletion strains, locus YNL298W, strain CLA4, hits give low values 1.01 | S. cerevisiae deletion strains, locus YNL307C, strain MCK1, hits give low values 0.995 | S. cerevisiae deletion strains, locus YNL322C, strain KRE1 (second series), hits give low values 0.969 | S. cerevisiae deletion strains, locus YNL322C, strain KRE1, hits give low values 1.01 | S. cerevisiae deletion strains, locus YNR049C, strain mso1, hits give low values 0.999 | S. cerevisiae deletion strains, locus YNR052C, strain pop2, hits give low values 0.999 | S. cerevisiae deletion strains, locus YOL012C, strain htz1 0.617 | S. cerevisiae deletion strains, locus YOL147C, strain pex11, hits give low values 1.02 | S. cerevisiae deletion strains, locus YOR001W, strain rrp6, hits give low values 1.01 | S. cerevisiae deletion strains, locus YOR061W, strain CKA2, hits give low values 1.02 | S. cerevisiae deletion strains, locus YOR069W, strain VPS5, hits give low values 1.01 | S. cerevisiae deletion strains, locus YOR070C, strain gyp1, hits give low values 0.966 | S. cerevisiae deletion strains, locus YOR080W, strain dia2, hits give low values 1.01 | S. cerevisiae deletion strains, locus YOR083W, strain WHI5, hits give low values 0.945 | S. cerevisiae deletion strains, locus YOR106W, strain vam3, hits give low values 0.971 | S. cerevisiae deletion strains, locus YOR136W, strain idh2, hits give low values 0.985 | S. cerevisiae deletion strains, locus YOR144C, strain elg1, hits give low values 0.995 | S. cerevisiae deletion strains, locus YOR184W, strain ser1, hits give low values 0.993 | S. cerevisiae deletion strains, locus YOR231W, strain MKK1, hits give low values 0.99 | S. cerevisiae deletion strains, locus YOR265W, strain rbl2, hits give low values 0.985 | S. cerevisiae deletion strains, locus YOR270C, strain vph1, hits give low values 0.996 | S. cerevisiae deletion strains, locus YOR290C, strain snf2, hits give low values 0.983 | S. cerevisiae deletion strains, locus YOR316C, strain cot1, hits give low values 0.994 | S. cerevisiae deletion strains, locus YPL051W, strain arl3, hits give low values 0.927 | S. cerevisiae deletion strains, locus YPL055C, strain LGE1, hits give low values 1.02 | S. cerevisiae deletion strains, locus YPL078C, strain atp4, hits give low values 0.97 | S. cerevisiae deletion strains, locus YPL106C, strain sse1, hits give low values 0.926 | S. cerevisiae deletion strains, locus YPL240C, strain hsp82, hits give low values 0.992 | S. cerevisiae deletion strains, locus YPL256C, strain CLN2, hits give low values 0.949 | S. cerevisiae deletion strains, locus YPR119W, strain clb2, hits give low values 0.99 | S. cerevisiae deletion strains, locus YPR141C, strain kar3, hits give low values 0.999 | S. cerevisiae deletion strains, locus YPR163C, strain tif3, hits give low values 0.986 | S. cerevisiae deletion strains, locus YPR167C, strain met16, hits give low values 0.991 | S. cerevisiae deletion strains, strain wtn01, hits give low values 0.972 | S. cerevisiae strains, strain wild type, hits give low values 1.02
